Experimental data taken from PubChem BioAssay (NCI).
The panel holds about 83,000 compounds, 20% with a hit somewhere; the sample as a whole holds those more often.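 Cell lines were cultured in 96-well plates, exposed to a single compound concentration, and assessed for percent growth 48 hours later.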 Values without a mark were called inactive. Calls of active or inactive are those of the source. Rule for the calls: active = growth percent below 10; inactive = the rest.

Experiments:
Experiment in all cases: NCI-60 one-dose screen, 48 h (100 = growth as untreated, 0 = no growth, -100 = all killed)
Details in all cases: 10 µM unless noted
[1] = system: HCT-15 colon
[2] = system: HT29 colon
[3] = system: SNB-75 CNS
[4] = system: SNB-19 CNS
[5] = system: U251 CNS
[6] = system: PC-3 prostate
[7] = system: SK-MEL-5 melanoma
[8] = system: UACC-62 melanoma
[9] = system: LOX IMVI melanoma
[10] = system: SK-MEL-28 melanoma

| Compound | growth [1] | growth [2] | growth [3] | growth [4] | growth [5] | growth [6] | growth [7] | growth [8] | growth [9] | growth [10] |
| --- | --- | --- | --- | --- | --- | --- | --- | --- | --- | --- |
| N#CC1=C(N)Oc2c(c(=O)[nH]c3ccc(Cl)cc23)C12C(=O)c1ccccc1C2=O | 98.6% | 108% | 76.5% | 91.6% | 99.4% | 91.6% | 95.9% | 89.4% | 99.6% | 104% |
| N=C(N)c1ccc(-c2ccc(-c3ccc(Cl)cc3Cl)s2)cc1 | -70.6% (active) | 3.85% (active) | 88.5% | 10.9% | -45.4% (active) | 0.127% (active) | 89.3% | 74.8% | -89.3% (active) | 105% |
| CCCCNC(=O)Oc1ccc(/C(=C(/C)Cc2ccc(OC)cc2)c2ccc(OCCN3CCCC3)cc2)cc1 | 13.5% | -11.3% (active) | 70% | 79.3% | 41.3% | 60.7% | 47% | 45.4% | -66.9% (active) | -0.368% (active) |
| N#Cc1c(-c2ccc(Cl)cc2)nc(NN2C(=O)c3ccccc3C2=O)nc1N1CCOCC1 | 112% | 108% | 84.6% | 94.1% | 106% | 110% | 101% | 101% | 102% | 117% |
| CCOC(=O)n1cc(-c2nonc2-c2cn(C(=O)OCC)c3ccc(Br)cc23)c2ccccc21 | 76.8% | 76.1% | 73.1% | 93.5% | 89.8% | 69% | 82.3% | 58.7% | 74.6% | 100% |
| Ic1ccc(OCCCCn2ccnc2)cc1 | 74.5% | 27.5% | 64.5% | 65.2% | 67.8% | 48.6% | 79.6% | 40.6% | 80.3% | 55.9% |
| Cc1c(-c2ccc(O)cc2)n(Cc2ccc(OCCN3CCCCCC3)cc2)c2ccc(O)cc12 | 20.5% | 59.4% | 43.4% | 88.1% | 56.4% | 76.8% | 57.2% | 98.3% | 39.4% | 92.6% |
| Cc1cccc(/C=C2\CN(C(=O)OC(C)(C)C)C/C(=C\c3cccc(C)c3)C2=O)c1 | 76.2% | 46.5% | 74.7% | 95.9% | 63.6% | 89% | 101% | 81.3% | 47.1% | 104% |
| COC12C=C/C(=C(/C(=O)OCc3ccncc3)C(=O)CCCCCCCCC3(OC)C=C/C(=C(/C(=O)OCc4ccncc4)C(=O)CCCCCCCC1)O3)O2 | -57.7% (active) | 1.11% (active) | -57.2% (active) | 7.98% (active) | -50.1% (active) | -35% (active) | -84.5% (active) | -63% (active) | -63.9% (active) | -61.1% (active) |
| CCC1=C[C@@H]2C[C@]3(C(=O)OC)c4[nH]c5ccccc5c4CC[N@+](CC(=O)Nc4cc5c(cc4OC)N(C)[C@H]4[C@@](O)(C(=O)OC)[C@H](OC(C)=O)[C@]6(CC)C=CCN7CC[C@]54[C@@H]76)(C2)[C@H]13 | 108% | 109% | 98.8% | 110% | 97.3% | 93.2% | 101% | 97.7% | 99.1% | 109% |
| O=C(CN1C(=O)S/C(=C\c2ccccc2)C1=O)Nc1ncc(Cc2ccccc2Cl)s1 | 92.3% | 109% | 81.9% | 101% | 95% | 79% | 98.2% | 85.6% | 87.9% | 119% |
| CCN1C(=S)N(c2ccccc2)C2NC(=S)N(/N=C/C=C/c3ccccc3OC)C21 (stereo not given) | 12.9% | 1.16% (active) | -1.02% (active) | 31.3% | 3.1% (active) | 30.1% | 14.1% | 25.7% | 15.4% | 47.8% |
| COc1cc2c(cc1OCCCN1CCN(CCCOc3cc4c(cc3OC)C(=O)N3CC(F)(F)C[C@H]3C=N4)CC1)N=C[C@@H]1CC(F)(F)CN1C2=O | 101% | 60.1% | 2.55% (active) | 47.2% | 7.49% (active) | 68.5% | 20.6% | 76.2% | 12% | 99.3% |
| CCCNC(=O)Nc1ccc2cc3ccc(NC(=O)NCCC)cc3nc2c1 | 94.5% | 98.5% | 71.7% | 68.1% | 61.2% | 81.5% | 81.8% | 91.5% | 72.2% | 81.9% |
| Cn1ccnc1C(=O)/C=C/c1ccc(C(=O)Nc2ccc(Cl)cc2)cc1 | -13.2% (active) | 2.78% (active) | -3.04% (active) | -3% (active) | -50.1% (active) | -6.8% (active) | 32.3% | 16.6% | -84.8% (active) | 62.4% |
| Cc1nc2sc(C(=O)Nc3ccc(Br)cc3)c(N)c2cc1C(O)c1ccccc1 (stereo not given) | 34.7% | 36.7% | 62.6% | 67.7% | 54% | 61.4% | 39.9% | 41.8% | 61.3% | 67.8% |
| Cc1ccc(-c2nc(N3CCCNCC3)c3oc(-c4ccccc4)nc3n2)cc1 | -85.1% (active) | -82.8% (active) | -67.3% (active) | 8.75% (active) | -85.9% (active) | -88.7% (active) | -93.4% (active) | -91.8% (active) | -91.6% (active) | -93.4% (active) |
| OCCn1cc(-c2nc(-c3c[nH]c4ncccc34)cs2)c2cc(F)ccc21 | 41.6% | 46.8% | 72.5% | 79.5% | 62.9% | 48.7% | 63% | 63.3% | 65.5% | 89.8% |
| O=C1NC(=C(Cl)Cl)/C(=N\S(=O)(=O)NCc2ccccc2)N1 | 105% | 108% | 84.6% | 91.2% | 91% | 95.6% | 96.6% | 85.5% | 93.8% | 103% |
| CCO/C=N/C1=C(C#N)C(c2ccc(Cl)cc2)c2sc3c(F)cccc3c2O1 (stereo not given) | 35.7% | 89.5% | 42.6% | 51.2% | 45.7% | 67.1% | 64.9% | 35.9% | 51.8% | 73.6% |
| CCC(C)(C)C(=O)O[C@H]1C[C@@H](C)C=C2C=C[C@H](C)[C@H](CC[C@@H]3CC(SCCN)CC(=O)O3)[C@H]21 (stereo not given in full) | 100% | 75% | 95.5% | 93% | 87.5% | 44.3% | 89.4% | 84.3% | 75.8% | 102% |
| O=C1Nc2ccccc2/C1=C/c1cccn1CCCCn1c2ccccc2c(=O)c2ccccc21 | 31.7% | 89.1% | 78% | 98.4% | 95.1% | 55.1% | 38.6% | 51.8% | 82.5% | 105% |
| CSc1oc(C)nc1[P+](c1ccccc1)(c1ccccc1)c1ccccc1 | 104% | 53.9% | 75.9% | 45% | 42.2% | 52.1% | -9.07% (active) | 47.2% | 28.7% | 61.1% |
| Cc1ccc(Nn2c(SCC(=O)Nc3nc(-c4ccccc4)cs3)nc(C)c2C)cc1 | 67.2% | 56.1% | 24.4% | 74.3% | 49.3% | 71.8% | -66.7% (active) | 51.8% | 51.9% | 82.8% |
| CCn1cc(C(=O)NNC(=S)Nc2ccc(C)cc2)c(=O)c2ccc(C)nc21 | 103% | 97.5% | 97.3% | 102% | 93.9% | 90.2% | 101% | 91.3% | 95.1% | 105% |
| COC(CC(F)F)c1cn(S(=O)(=O)c2ccc(C)cc2)c2ccccc12 (stereo not given) | 20% | 4.89% (active) | 18.6% | 29.2% | 19.6% | 21.3% | 34.1% | 32.1% | 40.7% | 44.7% |
| O=[N+]([O-])c1ccc(O)cc1Br | 101% | 92.6% | 92.7% | 98.6% | 103% | 88.8% | 93.3% | 105% | 95.4% | 109% |
